Results filed as inconclusive are left out. The source made the active and inactive calls. Unless noted, the call rests on the fitted dose curve; in most records, active means well fitted curve in either direction with a large enough effect (not every such curve was filed as active); inconclusive means small, poorly fitted or top-dose-only effect, or another doubt; inactive means flat fitted curve, though single readings scatter.
Columns and labels:
[1] = target: Lysosomal acid glucosylceramidase (Homo sapiens) (UniProt P04062); assay: Glucocerebrosidase-p2 (AID 348; in the data active means potency below about 10 µM; further: potency means the concentration at half of the fitted maximal effect); conditions: purified GBA, blue fluorogenic substrate, 40 min
Method in brief: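 Compounds titrated from 0.6 nM upwards against 0.2 nM enzyme in pH 5.9 citric acid/KH2PO4, taurocholate, tween-20; blue fluorogenic substrate 80 uM, 40 min room temperature, stopped and read Ex 365/Em 440 for AC50.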

[2] = AP1 Signaling Pathway (AID 357); conditions: ME-180 AP-1-bla reporter, EGF-induced, beta-lactamase ratio, 5 h; at 7.69 µM (top of the series) unless noted; further: on the % scale 0 is the no-effect control and ±100 the full control effect
Method in brief: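 AP-1-bla ME-180 cells with beta-lactamase reporter under AP-1 response element, stimulated with EC50 EGF; compounds titrated, 5 hours at 37 degrees Celsius. CCF4 read at 460/530 nm ratio; positive and negative modulators judged by AC50.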

[3] = target: Cytochrome P450 1A2 (Homo sapiens) (UniProt P05177); assay: p450-cyp1a2 (AID 410; calls by dose curve; further: potency means the concentration at half of the fitted maximal effect;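 on activity change, negative = inhibition: -100% = full effect of reference inhibitor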); conditions: recombinant CYP1A2, luciferin-ME demethylation, luminescence; series mostly up to 11.4 µM
Method in brief: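 20nM CYP1A2 with 100uM Luciferin-ME (at Km) in 100mM KPO4; compound preincubated 10 min, NADPH regeneration added, 60 min at room temperature. Luciferin quantified by luminescence after detection reagent; normalized to 57 uM furafylline.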

[4] = NFAT Signaling Pathway (AID 444); conditions: Jurkat NFAT-bla M1, carbachol, beta-lactamase ratio, 5 h; at 7.69 µM (top of the series) unless noted;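 further: carbachol stimulus at about its EC50 of 1 µM final; on the % scale 0 is the no-effect control and ±100 the full control effect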
Method in brief: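 Read-out: CCF4 FRET ratio (460 nm/530 nm) after 1 h RT dye loading, used for %activity and AC50 from titration series. Cells: Jurkat NFAT-β-lactamase/M1 line, treated with compound plus 1 uM carbachol for 5 h, 37 °C.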

[5] = Stat Signaling Pathway (AID 446); conditions: ME-180 SIE beta-lactamase reporter, IL-6 stimulated, 5 h; at 7.69 µM (top of the series) unless noted;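 further: ME-180 cervical cancer cells given 40 pM IL-6 alongside compound; SIE-controlled beta-lactamase reporter measured as 460/530 nm FRET emission ratio; on the % scale 0 is the no-effect control and ±100 the full control effect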
Method in brief: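 ME-180 cells carrying a SIE-driven beta-lactamase reporter are stimulated with 40 pM IL-6 for 5 h at 37C in the presence of compound. The 460/530 nm FRET substrate ratio is read after 2.5 h at RT. Data are normalised to 300 pM IL-6 and to 125 nM JAK inhibitor controls.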

[6] = target: Glucocorticoid receptor (Homo sapiens) (UniProt P04150); assay: GR-GFP Redistribution (AID 450;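 active means compounds whose dose series gives a full or clear partial fitted curve of increased nuclear translocation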; further: potency means the concentration at half of the fitted maximal effect); conditions: U2OS GR-GFP nuclear translocation, laser cytometry, 2 h
[7] = target: Glucocorticoid receptor (Homo sapiens) (UniProt P04150); assay: GR-EFC Redistribution (AID 451; calls by dose curve; further: potency means the concentration at half of the fitted maximal effect); conditions: CHO-K1 GR-EFC translocation, beta-gal luminescence, 2 h
Method in brief: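 Translocation of GR-ED fusion to nuclear EA restores b-gal, read by luminescence after 1 h room-temperature detection. Engineered CHO-K1 biosensor cells, 1,000/well, exposed 2 h at 37 C to titrations up to 46 uM final.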

[8] = target: Mitogen-activated protein kinase 10 (Mus musculus) (UniProt Q61831); assay: JNK3 AlphaScreen Assay (AID 530); conditions: JNK3 lysate, c-Jun phosphorylation; series mostly up to 57.1 µM;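 further: kinase came from lysate of stimulated human HepG2 cells; signal reports phosphorylation of biotinylated GST-cJun 1-79 at Ser73 with 10 µM ATP; on the % scale 0 is the no-effect control and ±100 the full control effect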
Method in brief: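 Compound titrations were preincubated 15 minutes at room temperature with substrate, antibody and pre-activated JNK3-containing HepG2 lysate. Reactions were started with 10 uM ATP and stopped with EDTA-containing bead buffer for AlphaScreen detection.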

[9] = target: 3',5'-cyclic-AMP phosphodiesterase 4B (Homo sapiens) (UniProt Q07343); assay: qHTS Assay for Inhibitors of PDE-IV (AID 607; active means well fitted activation curve with a large enough effect in the main read-out, with a control signal flat, not every such curve was filed as active; further: % of control where 0% means no effect); conditions: HEK293 ACTOne CNG channel cells, membrane potential fluorescence; series mostly up to 22.9 µM
Method in brief: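 HEK293 ACTOne cells with CNG channel (1000/well), endogenous PDE4; membrane potential dye, compounds up to 22.9 uM final. Fluorescence Ex 535/Em 590; RO 20-1724 (100 uM final) as reference.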

[10] = qHTS Assay for Identification of Small Molecule Agonists for Hypoxia Response Element Signaling Pathway (AID 914; active means well fitted activation curve with a large enough effect in the signal ratio, with a control signal flat, not every such curve was filed as active; the % refers to the signal ratio; further: % of control where 0% means no effect); conditions: ME-180 (cervical carcinoma) HRE-bla reporter, beta-lactamase ratio, CoCl2, 17 h; hits give high values
Method in brief: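 AC50 values come from titration-series %Activity, taken as the 460/530nm ratio of CCF4 fluorescence (excitation 405nm). CellSensor HRE-bla ME-180 cells were treated 17 hours at 37 C with compound plus an EC50 level of CoCl2.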

[11] = target: Cytochrome P450 2C9 (Homo sapiens) (UniProt P11712); assay: qHTS Assay for Inhibitors and Substrates of Cytochrome P450 2C9 (AID 883; active means well fitted curve in the direction sought with a large enough effect; an effect the other way counts as inactive or inconclusive; further: potency means the concentration at half of the fitted maximal effect; nearly all actives have a fitted effect of over 60% in size); conditions: recombinant CYP2C9, luciferin-H luminescence, 60 min; series mostly up to 57.1 µM
Method in brief: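 Turnover of Luciferin-H (100uM, KM) by 10nM human CYP2C9 was measured over 60 min at 37C with NADPH regeneration; inhibitors and some substrates reduce luminescence. Data normalized to sulphaphenazole 57uM.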

[12] = target: Cytochrome P450 3A4 (Homo sapiens) (UniProt P08684); assay: qHTS Assay for Activators of Cytochrome P450 3A4 (AID 885; active means well fitted curve in the direction sought with a large enough effect; an effect the other way counts as inactive or inconclusive; further: nearly all actives have a fitted effect of over 65% in size); conditions: recombinant CYP3A4, Luciferin-PPXE luminescence, 60 min; series mostly up to 57.1 µM
Method in brief: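 Human CYP3A4 (20 nM) with Luciferin-PPXE at 25 uM (its KM) in 200 mM KPO4; 10 min compound preincubation, then NADPH regeneration and 60 min reaction at RT. Luciferin read by luminescence; normalized to 57 uM ketoconazole full inhibition.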

[13] = target: Cytochrome P450 2D6 (Homo sapiens) (UniProt P10635); assay: qHTS Assay for Inhibitors and Substrates of Cytochrome P450 2D6 (AID 891; active means well fitted curve in the direction sought with a large enough effect; an effect the other way counts as inactive or inconclusive; further: nearly all actives have a fitted effect of over 60% in size; further: potency means the concentration at half of the fitted maximal effect); conditions: recombinant CYP2D6, luciferin-ME EGE luminescence; series mostly up to 11.4 µM
Method in brief: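 Human CYP2D6 (5 nM) with 30 uM Luciferin-ME EGE (at Km) in 100 mM KPO4, compound preincubated 10 min, then NADPH regeneration system for 60 min at room temperature. Luciferin read by luminescence; normalized to 1.43 uM quinidine.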

[14] = target: Cytochrome P450 2C19 (Homo sapiens) (UniProt P33261); assay: qHTS Assay for Inhibitors and Substrates of Cytochrome P450 2C19 (AID 899; active means well fitted curve in the direction sought with a large enough effect; an effect the other way counts as inactive or inconclusive; further: potency means the concentration at half of the fitted maximal effect; nearly all actives have a fitted effect of over 60% in size); conditions: recombinant CYP2C19, luciferin-H EGE luminescence; series mostly up to 11.4 µM
Method in brief: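 Reactions contain 5nM enzyme, 10uM Luciferin-H EGE (KM) and 50mM KPO4; compound preincubates 10 min at 37C, NADPH regeneration starts turnover for 60 min. Luminescence after detection reagent gives activity.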

Cytochrome P450 1A2 (Homo sapiens), sequence (P05177 whole entry, looked up): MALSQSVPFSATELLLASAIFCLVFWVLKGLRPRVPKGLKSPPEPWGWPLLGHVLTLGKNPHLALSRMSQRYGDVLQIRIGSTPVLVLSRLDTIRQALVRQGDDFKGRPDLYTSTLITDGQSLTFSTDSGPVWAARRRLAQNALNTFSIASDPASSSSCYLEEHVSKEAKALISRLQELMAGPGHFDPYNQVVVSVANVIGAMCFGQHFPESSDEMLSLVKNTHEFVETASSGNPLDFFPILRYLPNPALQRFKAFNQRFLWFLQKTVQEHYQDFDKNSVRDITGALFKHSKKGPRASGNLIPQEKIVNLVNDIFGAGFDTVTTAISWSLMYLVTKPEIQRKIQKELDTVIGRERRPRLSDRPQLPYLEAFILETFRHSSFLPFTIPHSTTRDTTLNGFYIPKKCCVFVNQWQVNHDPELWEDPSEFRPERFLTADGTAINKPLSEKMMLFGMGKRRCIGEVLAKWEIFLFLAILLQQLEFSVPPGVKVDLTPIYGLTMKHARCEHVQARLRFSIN
Glucocorticoid receptor (Homo sapiens), sequence (P04150 whole entry, looked up, the tested form may be a part): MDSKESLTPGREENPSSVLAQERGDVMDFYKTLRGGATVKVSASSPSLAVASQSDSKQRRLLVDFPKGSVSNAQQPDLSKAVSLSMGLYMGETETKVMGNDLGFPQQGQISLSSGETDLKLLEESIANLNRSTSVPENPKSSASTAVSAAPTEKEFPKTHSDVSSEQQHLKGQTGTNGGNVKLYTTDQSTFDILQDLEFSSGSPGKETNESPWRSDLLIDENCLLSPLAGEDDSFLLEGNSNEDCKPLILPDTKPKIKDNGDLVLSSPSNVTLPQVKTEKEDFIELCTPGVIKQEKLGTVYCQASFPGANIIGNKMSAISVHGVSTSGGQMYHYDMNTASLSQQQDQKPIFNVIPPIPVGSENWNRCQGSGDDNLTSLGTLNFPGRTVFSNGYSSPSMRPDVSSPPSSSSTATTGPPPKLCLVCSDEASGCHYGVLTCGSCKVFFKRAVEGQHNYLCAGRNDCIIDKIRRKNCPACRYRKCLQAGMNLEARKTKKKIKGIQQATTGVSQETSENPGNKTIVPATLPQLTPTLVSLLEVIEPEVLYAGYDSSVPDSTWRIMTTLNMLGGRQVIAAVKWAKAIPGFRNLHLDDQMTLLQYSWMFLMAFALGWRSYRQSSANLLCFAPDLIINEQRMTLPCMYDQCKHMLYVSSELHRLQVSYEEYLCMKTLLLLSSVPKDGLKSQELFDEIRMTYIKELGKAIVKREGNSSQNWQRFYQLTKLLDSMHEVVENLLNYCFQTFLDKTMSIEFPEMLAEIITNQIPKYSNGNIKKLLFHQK
3',5'-cyclic-AMP phosphodiesterase 4B (Homo sapiens), sequence (Q07343 whole entry, looked up): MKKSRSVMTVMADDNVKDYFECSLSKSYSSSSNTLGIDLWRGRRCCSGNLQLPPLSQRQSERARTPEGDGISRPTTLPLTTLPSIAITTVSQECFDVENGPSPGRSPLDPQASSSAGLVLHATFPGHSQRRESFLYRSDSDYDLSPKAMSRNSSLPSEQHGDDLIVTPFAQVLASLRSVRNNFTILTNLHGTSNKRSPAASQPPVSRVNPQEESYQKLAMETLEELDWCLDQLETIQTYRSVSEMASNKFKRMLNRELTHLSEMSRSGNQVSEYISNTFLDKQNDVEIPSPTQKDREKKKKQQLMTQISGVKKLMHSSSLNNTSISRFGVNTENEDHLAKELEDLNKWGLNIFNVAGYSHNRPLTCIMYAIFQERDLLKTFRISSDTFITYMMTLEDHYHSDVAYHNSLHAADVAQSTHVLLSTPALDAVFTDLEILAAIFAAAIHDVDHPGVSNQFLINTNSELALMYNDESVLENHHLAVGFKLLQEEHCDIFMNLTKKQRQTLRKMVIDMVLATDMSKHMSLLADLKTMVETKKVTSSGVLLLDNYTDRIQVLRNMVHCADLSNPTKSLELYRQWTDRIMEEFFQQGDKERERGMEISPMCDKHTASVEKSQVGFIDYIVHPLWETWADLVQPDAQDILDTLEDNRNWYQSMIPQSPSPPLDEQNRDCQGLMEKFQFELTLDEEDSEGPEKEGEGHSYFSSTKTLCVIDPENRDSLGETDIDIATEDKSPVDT
Lysosomal acid glucosylceramidase (Homo sapiens), sequence (P04062 whole entry, looked up): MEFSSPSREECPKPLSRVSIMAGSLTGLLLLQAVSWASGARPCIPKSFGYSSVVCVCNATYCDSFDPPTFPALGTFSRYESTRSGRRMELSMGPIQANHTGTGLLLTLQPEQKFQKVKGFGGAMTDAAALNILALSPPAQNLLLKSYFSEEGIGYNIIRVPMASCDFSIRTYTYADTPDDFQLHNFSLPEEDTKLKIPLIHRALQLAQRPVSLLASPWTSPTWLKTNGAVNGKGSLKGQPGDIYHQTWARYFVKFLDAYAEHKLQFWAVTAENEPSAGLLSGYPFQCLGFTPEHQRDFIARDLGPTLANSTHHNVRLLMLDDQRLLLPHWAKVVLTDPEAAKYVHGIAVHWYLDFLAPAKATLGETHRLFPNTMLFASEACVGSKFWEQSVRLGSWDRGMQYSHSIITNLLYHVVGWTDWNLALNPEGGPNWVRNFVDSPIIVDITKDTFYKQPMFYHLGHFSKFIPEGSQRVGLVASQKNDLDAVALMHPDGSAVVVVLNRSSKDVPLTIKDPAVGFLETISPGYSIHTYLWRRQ
Cytochrome P450 2D6 (Homo sapiens), sequence (P10635 whole entry, looked up): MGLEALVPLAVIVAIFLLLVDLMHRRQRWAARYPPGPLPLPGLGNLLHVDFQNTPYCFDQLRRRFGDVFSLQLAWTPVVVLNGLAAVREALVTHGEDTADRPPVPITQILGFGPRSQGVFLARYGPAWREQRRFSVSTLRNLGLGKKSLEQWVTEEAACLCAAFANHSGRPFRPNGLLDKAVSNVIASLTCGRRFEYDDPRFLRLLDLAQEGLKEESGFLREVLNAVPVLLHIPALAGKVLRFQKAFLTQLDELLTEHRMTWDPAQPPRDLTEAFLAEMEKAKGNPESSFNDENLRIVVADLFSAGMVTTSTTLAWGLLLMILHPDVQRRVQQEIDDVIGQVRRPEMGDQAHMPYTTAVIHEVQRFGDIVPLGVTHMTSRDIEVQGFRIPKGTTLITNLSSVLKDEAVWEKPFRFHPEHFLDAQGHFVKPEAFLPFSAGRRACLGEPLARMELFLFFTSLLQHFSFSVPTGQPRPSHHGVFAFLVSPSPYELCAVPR
Cytochrome P450 2C19 (Homo sapiens), sequence (P33261 whole entry, looked up): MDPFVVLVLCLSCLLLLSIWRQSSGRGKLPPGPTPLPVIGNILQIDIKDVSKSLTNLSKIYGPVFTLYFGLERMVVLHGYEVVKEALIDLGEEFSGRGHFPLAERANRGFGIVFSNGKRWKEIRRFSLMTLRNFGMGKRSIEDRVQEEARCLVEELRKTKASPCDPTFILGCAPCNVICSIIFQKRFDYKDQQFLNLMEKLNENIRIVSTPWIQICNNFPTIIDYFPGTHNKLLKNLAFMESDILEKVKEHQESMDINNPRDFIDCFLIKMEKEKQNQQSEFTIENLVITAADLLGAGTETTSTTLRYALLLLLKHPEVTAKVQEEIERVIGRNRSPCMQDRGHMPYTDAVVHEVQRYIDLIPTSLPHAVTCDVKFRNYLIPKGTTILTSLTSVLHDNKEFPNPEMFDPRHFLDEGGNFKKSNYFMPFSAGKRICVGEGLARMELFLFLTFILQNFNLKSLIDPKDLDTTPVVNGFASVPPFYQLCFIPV
Cytochrome P450 2C9 (Homo sapiens), sequence (P11712 whole entry, looked up): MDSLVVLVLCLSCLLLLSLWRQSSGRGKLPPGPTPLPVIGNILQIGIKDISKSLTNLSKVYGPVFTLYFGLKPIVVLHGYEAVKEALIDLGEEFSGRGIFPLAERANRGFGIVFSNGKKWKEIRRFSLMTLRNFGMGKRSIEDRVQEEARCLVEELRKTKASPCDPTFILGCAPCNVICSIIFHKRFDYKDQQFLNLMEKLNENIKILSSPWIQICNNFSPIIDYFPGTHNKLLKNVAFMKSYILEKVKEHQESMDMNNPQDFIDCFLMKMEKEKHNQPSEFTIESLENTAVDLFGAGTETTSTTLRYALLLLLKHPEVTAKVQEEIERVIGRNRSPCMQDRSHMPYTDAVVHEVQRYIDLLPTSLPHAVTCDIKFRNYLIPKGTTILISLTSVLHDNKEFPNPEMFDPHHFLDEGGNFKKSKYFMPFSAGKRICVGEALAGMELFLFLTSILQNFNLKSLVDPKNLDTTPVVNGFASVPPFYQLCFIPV
Cytochrome P450 3A4 (Homo sapiens), sequence (P08684 whole entry, looked up): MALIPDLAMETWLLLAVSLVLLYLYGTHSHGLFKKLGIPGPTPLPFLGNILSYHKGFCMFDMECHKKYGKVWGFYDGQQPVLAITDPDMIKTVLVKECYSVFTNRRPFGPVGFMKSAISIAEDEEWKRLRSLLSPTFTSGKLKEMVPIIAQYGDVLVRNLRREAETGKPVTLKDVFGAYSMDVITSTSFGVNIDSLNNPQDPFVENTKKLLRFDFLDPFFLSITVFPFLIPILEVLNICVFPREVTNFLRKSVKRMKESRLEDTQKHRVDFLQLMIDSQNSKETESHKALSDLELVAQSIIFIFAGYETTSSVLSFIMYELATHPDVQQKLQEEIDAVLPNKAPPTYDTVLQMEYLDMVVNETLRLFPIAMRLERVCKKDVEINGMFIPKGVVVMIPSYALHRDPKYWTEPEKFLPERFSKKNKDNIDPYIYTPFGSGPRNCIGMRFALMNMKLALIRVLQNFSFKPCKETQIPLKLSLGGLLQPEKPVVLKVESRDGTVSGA

CC1=NN(c2ccc(S(=O)(=O)O)cc2C)C(=[OH+])[C@H]1N=Nc1cc(S(=O)(=O)O)ccc1C(=O)O.O.[Cr]
inactive: Potency [1] > 11.4 µM | activity change, negative = inhibition [2] -5.8% | Potency [3] | activity change, negative = inhibition [4] 12.1% | activity, negative = inhibition [5] 7.29% | Potency [6] > 46 µM | Potency [7] > 9.22 µM | activity change, negative = inhibition [8] -0.77% [at 11.4 µM] | outcome [9]

CN(C)CCCc1c[nH]c2ccccc12
inactive: Potency [1] > 11.4 µM | activity change, negative = inhibition [2] -7.94% | Potency [3] | activity change, negative = inhibition [4] -13% | activity, negative = inhibition [5] 1.91% | Potency [6] > 46 µM | Potency [7] > 9.22 µM | activity change, negative = inhibition [8] 3.98% [at 11.4 µM] | outcome [9]

NC(CCl)=N[C@H]1CN2CCC1CC2
inactive: Potency [1] > 11.4 µM | activity change, negative = inhibition [2] 5.68% | Potency [3] | activity change, negative = inhibition [4] 1.17% | activity, negative = inhibition [5] 13.9% | Potency [6] > 46 µM | Potency [7] > 9.22 µM | activity change, negative = inhibition [8] 1.59% [at 11.4 µM] | outcome [9]

CC[C@@]1(O)C(=O)OCc2c1cc1n(c2=O)Cc2cc3c(NC(=O)CN)cccc3nc2-1
inactive: Potency [1] > 11.4 µM | activity change, negative = inhibition [2] -9.07% | activity change, negative = inhibition [3] -12.3% [at 2.29 µM] | activity change, negative = inhibition [4] -29.2% | activity, negative = inhibition [5] -20.5% | Potency [6] > 46 µM | Potency [7] > 9.22 µM | activity change, negative = inhibition [8] -2.05% [at 11.4 µM] | outcome [9]

Cc1nc2ccccc2cc1C[N+]12CN3CN(CN(C3)C1)C2
inactive: Potency [1] > 11.4 µM | activity change, negative = inhibition [2] -8.29% | activity change, negative = inhibition [4] 6.19% | activity, negative = inhibition [5] 6.99% | Potency [6] > 46 µM | Potency [7] > 9.22 µM | activity change, negative = inhibition [8] 0.875% [at 11.4 µM] | outcome [9] | activation [10] 9.32%
active: Potency [3] 0.631 µM

NCCc1ccc(S(=O)(=O)O)cc1[N+](=O)[O-]
inactive: Potency [1] > 11.4 µM | activity change, negative = inhibition [2] -10.6% | Potency [3] | activity change, negative = inhibition [4] -27.3% | activity, negative = inhibition [5] 1.75% | Potency [6] > 46 µM | Potency [7] > 9.22 µM | activity change, negative = inhibition [8] 10.9% [at 11.4 µM] | outcome [9]

O=[As](O)(O)c1ccc(N=Nc2ccc([As](=O)(O)O)cc2)cc1
inactive: Potency [1] > 11.4 µM | activity change, negative = inhibition [2] 2.76% | Potency [3] | activity change, negative = inhibition [4] 2.59% | activity, negative = inhibition [5] 4.67% | Potency [6] > 46 µM | Potency [7] > 9.22 µM | activity change, negative = inhibition [8] 2.69% [at 11.4 µM] | outcome [9]

C[C@H](Br)CN(C[C@H](C)Br)c1ccc2c(c1)Cc1ccccc1-2
inactive: Potency [1] > 11.4 µM | activity change, negative = inhibition [2] -9.29% | activity change, negative = inhibition [4] 8.25% | activity, negative = inhibition [5] -7.03% | Potency [6] > 46 µM | Potency [7] > 9.22 µM | activity change, negative = inhibition [8] -8.45% [at 11.4 µM] | outcome [9] | activity change, positive = activation [12] -34.7% [at 11.4 µM] | Potency [13]
active: Potency [3] 3.16 µM | Potency [11] 3.16 µM | Potency [14] 2.51 µM

O=C(O)C[C@H]1NCc2cc3ccccc3nc21
inactive: Potency [1] > 11.4 µM | activity change, negative = inhibition [2] 2.39% | activity change, negative = inhibition [3] -4.9% [at 2.29 µM] | activity change, negative = inhibition [4] 13.5% | activity, negative = inhibition [5] 5.32% | Potency [6] > 46 µM | Potency [7] > 9.22 µM | activity change, negative = inhibition [8] 1.75% [at 11.4 µM] | outcome [9]

CN[C@H](Cc1ccccc1)c1cccc(OC)c1O
active: Potency [13] 0.0398 µM | Potency [14] 2 µM
inactive: Potency [1] > 11.4 µM | activity change, negative = inhibition [2] 4.57% | Potency [3] | activity change, negative = inhibition [4] 10.1% | activity, negative = inhibition [5] -6.4% | Potency [6] > 46 µM | Potency [7] > 9.22 µM | outcome [9]

NC[C@@H](Cc1ccccc1)P(=O)(O)O
inactive: Potency [1] > 11.4 µM | activity change, negative = inhibition [2] 11.5% | Potency [3] | activity change, negative = inhibition [4] 4.85% | activity, negative = inhibition [5] 2.4% | Potency [6] > 46 µM | Potency [7] > 9.22 µM | outcome [9]

CCN(CC)CCn1ncc2c(N)ncnc21
inactive: Potency [1] > 11.4 µM | activity change, negative = inhibition [2] 1.87% | Potency [3] | activity change, negative = inhibition [4] 0.535% | activity, negative = inhibition [5] -0.447% | Potency [6] > 46 µM | activity change, negative = inhibition [8] -1.5% [at 11.4 µM] | outcome [9]

C=C(C)c1ccccc1 (tested in a mixture with another compound)
inactive: Potency [1] > 11.4 µM | activity change, negative = inhibition [2] -1.01% | activity change, negative = inhibition [3] -19.6% [at 2.29 µM] | activity change, negative = inhibition [4] -21.5% | activity, negative = inhibition [5] -6.96% | activity change, negative = inhibition [8] -9.26% [at 11.4 µM] | outcome [9]

C[C@@H]1[C@@H](C)N1C[C@H](O)Cn1ccnc1[N+](=O)[O-] (some centres not stated)
inactive: Potency [1] > 11.4 µM | activity change, negative = inhibition [2] 1.57% | Potency [3] | activity change, negative = inhibition [4] 5.22% | activity, negative = inhibition [5] -1.27% | Potency [7] > 9.22 µM | activity change, negative = inhibition [8] -1.55% [at 11.4 µM] | outcome [9]
